Laboratory results: PubChem BioAssay AID2094 (Broad Institute, 2009)
Hit rate of the full screen: of about 300,000 compounds, about 1,200 (0.4%) were called active. What follows is part of a selection rich in actives, with near analogues and random picks from the rest. Unmarked numbers belong to inactive results. Cut-off read from the data, not from the text of the source: active = activity change below about -75% (passing the limit was not always enough); inconclusive = no clear call, values can overlap the other calls.

Assay: modulation of AI-2 quorum-sensing luminescence – JMH597 strain, luminescence/OD600 ratio, primary screen (AID 2094);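 note: luminescence divided by OD600 gain over 9 h not by final OD600 alone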
Details: Vibrio harveyi JMH597 AI-2 luminescence/OD600 ratio, 9 h; at 7.5 µM; active compounds read low; 0 = neutral-control median; strain lacks LuxN and CqsS sensors

| Compound | activity change |
| --- | --- |
| C=C(C)c1cccc(C(C)(C)NC(=O)NC2CCCC2)c1 | 1.39% |
| O=C(/C=C/c1ccc(F)cc1)NCCNC(=O)/C=C/c1ccc(F)cc1 | 20.3% |
| O=C(/C=C/c1ccc([N+](=O)[O-])o1)NNC(=O)c1ccc(F)cc1 | -90.7% (active) |
| COc1ccc(CN(C)C(=O)c2cc(-c3ccc(C)cc3C)nc3ccccc23)c(OC)c1OC | 10.3% |
| Cc1ccc(C(=O)NNC(=O)c2ccncc2)cc1S(=O)(=O)N1CCCCC1 | 18% |
| O=C(Nc1ccccc1)c1ccco1 | 10.6% |
| O=C(CC1SCCNC1=O)Nc1ccc(Cl)c(Cl)c1 (centres undefined) | -87.7% (active) |
| O=C(Cn1nc(C(=O)O)c2ccccc2c1=O)Nc1ccc(F)cc1 | 18.2% |
| O=C(O)CCc1cccnc1 | 7.07% |
| O=C(NC1CCCCC1)c1ccc(-c2ccc(Cl)cc2)o1 | 2.19% |
| O=C(NCc1cccs1)C1CCN(S(=O)(=O)c2ccc(Cl)cc2)CC1 | 14.4% |
| COc1ccc(NC(=O)[C@H](NC(=O)[C@@H]2Cc3ccccc3CN2)c2ccccc2)cc1 | 13.8% |
| Cc1ccc(/C=C/C(=O)Nc2ccc([N+](=O)[O-])c(NC(=O)/C=C/c3ccc(C)o3)c2)o1 | 34.4% |
| N/C(=N\OC(=O)CCc1ccccc1)c1cccnc1 | -85.7% (active) |
| O=C(c1ccc(-c2ccccc2)cc1)C1CCCN(C(=O)c2cncs2)C1 (centres undefined) | -77.4% (active) |
| COc1cc(C=O)c(Br)cc1OCC(=O)NCc1ccccc1 | 15.5% |
| Cc1ccc(NS(=O)(=O)c2ccc3c(c2)NC(=O)CO3)cc1 | -85.9% (active) |
| O=C(CSc1ncn[nH]1)N/N=C/c1ccc(F)cc1 | -5.64% |
| COC(=O)C1CCN(C(=O)c2ccc3oc(Cc4ccc(Cl)cc4)nc3c2)CC1 | -86% (active) |
| Cc1ccsc1C(=O)OCC(=O)c1cc(C)n(CC2CCCO2)c1C (centres undefined) | 22.3% |
| CCOC(=O)c1sc(NC(=O)c2sc(C)nc2C)nc1C | 1.24% |
| Cc1ccsc1C(=O)OCC(=O)c1cc2ccccc2o1 | -88.1% (active) |
| CC(=O)N1c2ccc(S(=O)(=O)N3CCC(C(=O)NC4CCCC(C)C4C)CC3)cc2CC1C (centres undefined) | 26.4% |
| COc1ccc(CN2CCn3ncc(C(=O)Nc4ccc(Cl)cc4Cl)c3C2=O)cc1 | 23.8% |

| Compound | activity change |
| --- | --- |
| Cc1cc(S(=O)(=O)N2CCOCC2)ccc1OCC(=O)N1CCOCC1 | 18.8% |
| CCCCCCNCCn1cnc2c(N)ncnc21 | 19.1% |
| COc1ccc(Cc2nc3ccc(C(=O)N4CCC(N(C)C)C4)cc3o2)cc1 (centres undefined) | -2.62% |
| NC(=O)CN1CCCC1c1ccc2c(c1)OCCO2 (centres undefined) | 22.1% |
| O=C(c1cc(-c2cccc(O)c2)on1)N1CCc2ccccc2C1 | -84.1% (active) |
| CCCOCC(O)CC(CC)C(=O)NNC(=S)Nc1ccccc1 (centres undefined) | 0.623% |
| C/C(=N\NC(=O)c1ccc(C)cc1)C1C(=O)c2ccccc2C1=O | 17% |
| Cc1nc(CN2CCN(C(=O)CCc3nnc(Cc4c[nH]c5ccccc45)o3)CC2)cs1 | 18% |
| Cc1cccc(OCCC(=O)Nc2ccccc2C(N)=O)c1 | 11.3% |
| CCCc1ccc(OCCNC(=O)c2ccco2)cc1 | -83.3% (active) |
| CN(C(=O)CN1C(=O)S/C(=C\c2ccccc2F)C1=O)C1CCS(=O)(=O)C1 (centres undefined) | 34.2% |
| CSCCC(NC(=O)c1ccco1)C(=O)Nc1cc(C)ccn1 (centres undefined) | 30% |
| Nc1c(C(=O)Nc2ccc3c(c2)OCCO3)nnn1Cc1ccccc1 | 9.93% |
| O=C(/C=C/c1ccc2c(c1)OCCO2)c1ccc(O)cc1 | -84.5% (active) |
| CCc1ccc(S(=O)(=O)N/N=C\c2ccc([N+](=O)[O-])o2)cc1 | 28.2% |
| CCOC(=O)c1cc(C(C)C)sc1NC(=O)COC(=O)c1nccnc1N | 29.5% |
| O=S(=O)(Nc1cccc(Oc2ccc(Cl)cc2)n1)c1ccc(F)cc1 | -97.1% (active) |
| NC(=O)c1ccc(NC(=O)COC(=O)c2ccc([N+](=O)[O-])cc2)cc1 | 17.8% |
| COc1ccc(C(=O)NCc2nnc(SCC(=O)NC3=NCCS3)n2C)cc1 | -5.32% |
| C=CCSc1nsc(NC(=O)Nc2cccc(C(C)=O)c2)n1 | -85% (active) |
| Cc1ccc(OCc2cc(C(=O)N(C)CCn3ccnc3C)no2)cc1C | 14.9% |
| O=C(COc1cccc2c1CCNC2=O)NC1CCCCC1 | 2.05% |
| COc1cc(C(=O)OCC(=O)NC(C)CCc2ccccc2)cc(OC)c1OC (centres undefined) | 17.1% |
| Cc1c(NC(=O)C(C)OC(=O)c2c3c(nc4ccccc24)CCC(C)C3)c(=O)n(-c2ccccc2)n1C (centres undefined) | 5.39% |

| Compound | activity change |
| --- | --- |
| Cc1ccc(C(=O)O)cc1N1C(=O)CCCC1=O | 28.2% |
| O=C1COc2ccc(S(=O)(=O)NCCc3ccc(Cl)cc3)cc2N1 | -21.2% |
| O=C1/C(=C/c2ccc3c(c2)OCO3)Oc2cc(OCC(=O)N3CC(O)C[C@H]3C(=O)O)ccc21 (some centres undefined) | 29% |
| O=c1[nH]c(NCCO)nnc1Cc1ccc(Cl)cc1 | -1.67% |
| CCc1ccc(-c2cc(C)no2)cc1S(=O)(=O)NCCc1ccc(S(N)(=O)=O)cc1 | 9.18% |
| CN(C)S(=O)(=O)N1CCC(Oc2cccc(C(=O)NCCCC3CCCC3)c2)CC1 | 1.44% |
| CC1(C)C/C(=N/Nc2ccc([N+](=O)[O-])cc2[N+](=O)[O-])C(C)(C)O1 | 18.5% |
| CCN(CC)CCn1c2c(c(SCC(=O)Nc3ccc(C(C)C)cc3)nc1=O)CCC2 | 5.82% |
| O=C(Nc1ccc(O)cc1)c1ccc(NC(=O)c2ccco2)cc1 | 7.66% |
| O=C1C2CCCN2C(=O)N1CCCCN1CCN(c2cccc(C(F)(F)F)c2)CC1 (centres undefined) | 12.2% |
| CCCCCCC12CCC(C(=O)O)(CC1)CC2 | 24.4% |
| COC(=O)c1ccc(CSc2nncn2N)cc1 | 26.7% |
| CCOC(=O)c1cn(Cc2cccc(C)c2)nn1 | 13.8% |
| Cc1cc(C)n(CCNCc2c(C(=O)N3C[C@@H](C)O[C@@H](C)C3)nc3ccc(Cl)cn23)n1 | 11% |
| Cc1nnc(N/N=C/c2ccccn2)[nH]c1=O | -29.7% |
| O=S(=O)(c1ccc(Cl)cc1)N1CCCN(c2ccc(C(F)(F)F)cn2)CC1 | 6.59% |
| NC(=O)c1ccc(-c2csnn2)cc1 | -13% |
| COc1cccc(CNC(=O)CCCC(=O)Nc2cccc([N+](=O)[O-])c2)c1 | 33.3% |
| Cn1nnnc1SCC(=O)Nc1nc2ccccc2s1 | 32.4% |
| CCc1ccccc1NC(=O)CCOc1ccccc1 | 24.5% |
| COc1ccccc1NC(=O)COC(=O)Cc1ccc(S(=O)(=O)N2CCCCC2)s1 | 2.99% |
| COc1ccccc1C(=O)N1C(CC(=O)Nc2ccccc2C)C(=O)NC2CCCCC21 (centres undefined) | 6.5% |
| S=C(NCc1ccc(Cl)cc1)NC1CCCCC1 | -86.1% (active) |
| CSCCC(NC(=O)COc1ccccc1)C(=O)OCC(=O)c1cc2ccccc2o1 (centres undefined) | 8.03% |

| Compound | activity change |
| --- | --- |
| O=C(Nc1cccnc1)c1cccc(S(=O)(=O)N2CCCC2)c1 | 6.26% |
| CC(=O)NC(CC(=O)Nc1cccc(S(=O)(=O)N2CCCC2)c1)c1ccccc1 (centres undefined) | 3.39% |
| Cc1ccc(NS(=O)(=O)c2cc3c(cc2C)NC(=O)CO3)cc1 | 20.3% |
| Cc1cccnc1CC(C)NC(=O)c1cc(COc2cncc(Cl)c2)on1 (centres undefined) | 10.5% |
| CC1CCN(C(=O)Cn2nnnc2CN2CCOCC2)CC1 | 8% |
| O=C(CC1NCCNC1=O)Nc1cc(Cl)cc(Cl)c1 (centres undefined) | 4.37% |
| O=C(CCC(=O)c1cccs1)NC1CCCCCC1 | -7.35% |
| O=C(COC(=O)C1CCCCC1)Nc1ccc([N+](=O)[O-])cc1 | -83.6% (active) |
| Cc1c(CC(=O)N2CCN(C(=O)C3COc4ccccc4O3)CC2)c(=O)oc2c(O)c(O)ccc12 (centres undefined) | 10.9% |
| COc1ccc(/C(N)=N/OC(=O)CCCc2ccccc2)cc1 | 749% |
| COC(=O)/C=C\C(=O)Nc1cccc([N+](=O)[O-])c1 | -88.2% (active) |
| CCOc1ccc(S(=O)(=O)Nc2ccncc2)c(C)c1C | 21.3% |
| O=C(/C=C/c1ccc(F)cc1)NC(=S)NNC(=O)c1cccnc1 | -112% (active) |
| COc1ccc(S(=O)(=O)NC(C)C(=O)Nc2cccc([N+](=O)[O-])c2)cc1 (centres undefined) | 16.9% |
| COc1cccc(NC(=O)c2ccc(S(=O)(=O)N(C)C)cc2)c1 | 14.9% |
| CC(OC(=O)CNS(=O)(=O)/C=C/c1ccccc1)C(=O)Nc1ccc(S(=O)(=O)N2CCCC2)cc1 (centres undefined) | 11.2% |
| C=CS(=O)c1sc(Cl)c(N2CCOCC2)c1[N+](=O)[O-] (centres undefined) | -83.3% (active) |
| COc1cc(C(=O)NCc2ccncc2)cc(Br)c1OCc1ccccc1 | 36.8% |
| Cc1ccc(NC(=O)C2CC2c2ccccc2)cc1 (centres undefined) | -86.2% (active) |
| Oc1c(Br)cc(/C=N/NC(=S)NCC2CCCO2)cc1Br (centres undefined) | 46.7% |
| O=C(/C=C/c1ccc(Cl)c([N+](=O)[O-])c1)c1ccc(O)cc1 | -37.5% |
| CC(C)(C)OC(=O)CNC(=O)c1[nH]cnc1C(=O)N[C@@H](Cc1ccccc1)C(=O)OCc1ccccc1 | 20.9% |
